Assay results taken from PubChem BioAssay AID624405 (Broad Institute, 2012).
About 250 (13%) of roughly 1,900 compounds were called active. Not shown: some 4% with an inconclusive outcome. A selection follows. Entries with a potency or affinity are not part of this list. A number with no mark means an inactive call.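 Rule for the calls: active = fitted curve reaches 40% rescue activity at or below the top valid dose, in every test run; inconclusive = test runs disagree, some active and some inactive; inactive = every run misses the threshold or moves the wrong way.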

Test: suppressors of statin myotoxicity in myotubes, dose response, cell-based, C2C12 myotubes, ATP luminescence, cherry pick (AID 624405);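 note: myotubes are challenged with simvastatin at 10 µM to lower ATP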
Conditions: C2C12 myotubes + simvastatin, 48 h, scaled: DMSO wells 0, geranylgeraniol wells 100; series mostly up to 19.5 µM; rescue activity (ATP increase): at the top concentration
With `COc1ccc(CCNC2CCN(C)CC2)cc1OC` the “rescue activity (ATP increase)” value was 0.107%.
With `Cc1[nH]c2ccccc2c(=O)c1SC(F)(F)C(F)C(F)(F)F` (stereo unspecified) the “rescue activity (ATP increase)” value was -8.66%.
In the case of `Cc1ccc(CC2CC(=O)N(CCc3ccc4c(c3)OCO4)C2=O)cc1` (stereo unspecified), the “rescue activity (ATP increase)” value is reported as 15.4%.
With `COc1ccc(NC(=O)N(C)C[C@H]2Oc3ccc(NC(=O)Cn4cnnn4)cc3C(=O)N([C@H](C)CO)C[C@H]2C)cc1` the “rescue activity (ATP increase)” value was 2.03%.
With `C[C@@H]1CN([C@H](C)CO)C(=O)Cc2cc(NC(=O)Cc3cn(C)c4ccccc34)ccc2O[C@H]1CN(C)Cc1ccc(C(F)(F)F)cc1` the “rescue activity (ATP increase)” value was -17.1%.
For `COc1cc2c3c(c1)C1(C(=O)N3C(C)(C)C=C2C)C(C#N)=C(N)Oc2cc(C)oc(=O)c21` (stereo unspecified), the “rescue activity (ATP increase)” value was 16%.
With `COc1ccc(CCN2C(=O)C3C(C2=O)C2C=CC3C23CC3)cc1OC` (stereo unspecified) the “rescue activity (ATP increase)” value was -29.4%.
For `C[C@@H]1CCCCO[C@@H](CN(C)Cc2ccc(Cl)c(Cl)c2)[C@@H](C)CN([C@H](C)CO)C(=O)c2cc(NC(=O)Cc3ccccc3)ccc2O1`, the “rescue activity (ATP increase)” value was 18% [at 21 µM].
With `COc1ccc(-n2c(SCC(=O)Nc3ccc4c(c3)OCO4)nc3ccccc3c2=O)cc1` the “rescue activity (ATP increase)” value was 45.4%.
For `Cc1ccc(CSCC(=O)Nc2ccc3c(c2)OCO3)cc1`, the “rescue activity (ATP increase)” value was -21.8%.
With `C[C@@H]1CN([C@H](C)CO)C(=O)c2cccc(NC(=O)Nc3ccc(F)cc3)c2O[C@H]1CN(C)Cc1ccccc1` the “rescue activity (ATP increase)” value was 1.81%.
In the case of `O=C(NC1CCCC1)C(c1ccsc1)N(Cc1ccco1)C(=O)Cc1cccs1` (stereo unspecified), the “rescue activity (ATP increase)” value is reported as 7.96%.
With `Cc1ccc(C(C(=O)NC2CCCC2)N(Cc2cccs2)C(=O)CNC(=O)c2cccs2)o1` (stereo unspecified) the “rescue activity (ATP increase)” value was 3.04%.
For `Cc1ccc(S(=O)(=O)N(C)C[C@@H]2Oc3ncc(C#Cc4cccc(F)c4)cc3C(=O)N([C@H](C)CO)C[C@@H]2C)cc1`, the “rescue activity (ATP increase)” value was 25.8%.
With `C[C@@H]1CCCCO[C@@H](CN(C)C(=O)Nc2cccc3ccccc23)[C@@H](C)CN([C@H](C)CO)C(=O)c2cc(NS(=O)(=O)c3ccc(Cl)cc3)ccc2O1` the “rescue activity (ATP increase)” value was 9.86% [at 21 µM].
In the case of `CC(C)CC#Cc1cnc2c(c1)C(=O)N([C@@H](C)CO)C[C@@H](C)[C@H](CN(C)C(=O)Cc1ccccc1)O2`, the “rescue activity (ATP increase)” value is reported as -4.83%.
With `C[C@H](CO)N1C[C@H](C)[C@H](CN(C)C(=O)Nc2cccc3ccccc23)Oc2ncc(C#Cc3ccc(C(F)(F)F)cc3)cc2C1=O` the “rescue activity (ATP increase)” value was 8.24% [at 21 µM].
With `C[C@H]1CN([C@@H](C)CO)C(=O)c2cc(C#Cc3cccc(F)c3)cnc2O[C@@H]1CN(C)C(=O)C1CCCCC1` the “rescue activity (ATP increase)” value was 24.4%.
With `CC(C)CC#Cc1cnc2c(c1)C(=O)N([C@H](C)CO)C[C@@H](C)[C@H](CN(C)C(=O)Cc1ccccc1)O2` the “rescue activity (ATP increase)” value was 11.1%.
With `COc1cccc(-c2cnc3c(c2)C(=O)N([C@H](C)CO)C[C@H](C)[C@H](CN(C)Cc2ccccc2)O3)c1` the “rescue activity (ATP increase)” value was 17.4%.
With `COc1ccc(C#Cc2cnc3c(c2)C(=O)N([C@H](C)CO)C[C@H](C)[C@H](CN(C)Cc2cccc(C(F)(F)F)c2)O3)cc1OC` the “rescue activity (ATP increase)” value was 20.9%.
For `C[C@H](CO)N1C[C@H](C)[C@H](CN(C)C(=O)Nc2ccc3c(c2)OCO3)Oc2ncc(C#Cc3ccc(F)cc3)cc2C1=O`, the “rescue activity (ATP increase)” value was 8.89%.
In the case of `C[C@H](CO)N1C[C@H](C)[C@@H](CN(C)CC2CCCC2)Oc2ncc(C#Cc3ccncc3)cc2C1=O`, the “rescue activity (ATP increase)” value is reported as 31.5% [at 18 µM].
In the case of `Cc1cc2c(cc1C)/C(=C\C(N)=O)NC(C)(C)C2`, the “rescue activity (ATP increase)” value is reported as -8.58%.
For `COc1cc(C(N)=O)ccc1OCc1ccccc1`, the “rescue activity (ATP increase)” value was 8.22%.
In the case of `CCN(CC)C(=O)CSc1nnc([C@H](CCSC)NC(=O)OC(C)(C)C)o1`, the “rescue activity (ATP increase)” value is reported as -9.94%.
With `O=C(NCc1ccccc1)Oc1cccc(Cl)c1` the “rescue activity (ATP increase)” value was 26.1%.
With `Cc1cc(NC(=O)c2ccc(Cl)c(S(=O)(=O)N3CCOCC3)c2)no1` the “rescue activity (ATP increase)” value was -10.7%.
In the case of `C[C@H]1CN([C@@H](C)CO)C(=O)c2cc(NS(=O)(=O)c3ccc(F)cc3)ccc2O[C@H]1CN(C)Cc1ccc(-c2ccccc2)cc1`, the “rescue activity (ATP increase)” value is reported as 5.05%.
With `CN1C[C@@H]2[C@H](c3ccccc31)[C@@H](CO)N2Cc1ccccc1` the “rescue activity (ATP increase)” value was 21.2% [at 21 µM].
For `C[C@@H]1CN([C@@H](C)CO)C(=O)c2cc(NC(=O)c3ccccc3)ccc2O[C@@H](C)CCCCO[C@H]1CN(C)C(=O)CCCN(C)C`, the “rescue activity (ATP increase)” value was 4.85%.
For `C[C@H]1CCCCO[C@H](CN(C)C(=O)Nc2cccc3ccccc23)[C@@H](C)CN([C@@H](C)CO)C(=O)c2cc(NS(=O)(=O)c3ccc(Cl)cc3)ccc2O1`, the “rescue activity (ATP increase)” value was -11.2%.
In the case of `C[C@@H]1CN([C@H](C)CO)C(=O)c2cc(NC(=O)Nc3ccc(F)cc3)ccc2O[C@@H](C)CCCCO[C@H]1CN(C)S(=O)(=O)c1cccs1`, the “rescue activity (ATP increase)” value is reported as 7.63%.
With `O=C(CN1CCN(c2ccccn2)CC1)NCCc1ccccc1` the “rescue activity (ATP increase)” value was 4.85%.
With `CS(=O)(=O)N(CC(=O)NCc1ccccc1)C1CCCCC1` the “rescue activity (ATP increase)” value was 0.866%.
In the case of `CSc1cc(-c2ccc(Cl)cc2)c(C(=O)NC(C)C)s1`, the “rescue activity (ATP increase)” value is reported as 4.58%.
With `Cc1noc(C)c1NC(=O)Nc1cccc2c1O[C@@H](CN(C)Cc1ccc(-c3ccccc3)cc1)[C@H](C)CN([C@@H](C)CO)C2=O` the “rescue activity (ATP increase)” value was 8.68%.
In the case of `COc1ccc(NC(=O)Nc2cccc3c2O[C@@H](CN(C)Cc2ccc(Oc4ccccc4)cc2)[C@@H](C)CN([C@@H](C)CO)C3=O)cc1`, the “rescue activity (ATP increase)” value is reported as -0.035%.
In the case of `Cc1noc(C)c1NC(=O)Nc1cccc2c1O[C@H](CN(C)Cc1ccc(-c3ccccc3)cc1)[C@@H](C)CN([C@@H](C)CO)C2=O`, the “rescue activity (ATP increase)” value is reported as -5.23%.
For `COc1ccc(NC(=O)Nc2cccc3c2O[C@@H](CN(C)Cc2ccc(Oc4ccccc4)cc2)[C@@H](C)CN([C@H](C)CO)C3=O)cc1`, the “rescue activity (ATP increase)” value was -21% [at 21 µM].
With `C[C@@H]1CN([C@@H](C)CO)C(=O)c2cc(C#CC3CCCCC3)cnc2O[C@@H]1CN(C)C(=O)C1CCCCC1` the “rescue activity (ATP increase)” value was -4.43%.
